FAS TE block: FAS thioesterase domain inhibitors, primary screen, biochemical, fluorescence intensity, uHTS | inhibition, % at 15 µM | 360,000 compounds, 0.67% hits | recombinant FAS-TE, OMFH fluorogenic substrate, fluorescence endpoint | AID 602261, 2012;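 active means compounds whose normalised, plate-corrected inhibition of enzyme fluorescence in the single-dose primary screen is 50% or more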
Target sequence (P49327 whole entry, looked up, the tested form may be a part): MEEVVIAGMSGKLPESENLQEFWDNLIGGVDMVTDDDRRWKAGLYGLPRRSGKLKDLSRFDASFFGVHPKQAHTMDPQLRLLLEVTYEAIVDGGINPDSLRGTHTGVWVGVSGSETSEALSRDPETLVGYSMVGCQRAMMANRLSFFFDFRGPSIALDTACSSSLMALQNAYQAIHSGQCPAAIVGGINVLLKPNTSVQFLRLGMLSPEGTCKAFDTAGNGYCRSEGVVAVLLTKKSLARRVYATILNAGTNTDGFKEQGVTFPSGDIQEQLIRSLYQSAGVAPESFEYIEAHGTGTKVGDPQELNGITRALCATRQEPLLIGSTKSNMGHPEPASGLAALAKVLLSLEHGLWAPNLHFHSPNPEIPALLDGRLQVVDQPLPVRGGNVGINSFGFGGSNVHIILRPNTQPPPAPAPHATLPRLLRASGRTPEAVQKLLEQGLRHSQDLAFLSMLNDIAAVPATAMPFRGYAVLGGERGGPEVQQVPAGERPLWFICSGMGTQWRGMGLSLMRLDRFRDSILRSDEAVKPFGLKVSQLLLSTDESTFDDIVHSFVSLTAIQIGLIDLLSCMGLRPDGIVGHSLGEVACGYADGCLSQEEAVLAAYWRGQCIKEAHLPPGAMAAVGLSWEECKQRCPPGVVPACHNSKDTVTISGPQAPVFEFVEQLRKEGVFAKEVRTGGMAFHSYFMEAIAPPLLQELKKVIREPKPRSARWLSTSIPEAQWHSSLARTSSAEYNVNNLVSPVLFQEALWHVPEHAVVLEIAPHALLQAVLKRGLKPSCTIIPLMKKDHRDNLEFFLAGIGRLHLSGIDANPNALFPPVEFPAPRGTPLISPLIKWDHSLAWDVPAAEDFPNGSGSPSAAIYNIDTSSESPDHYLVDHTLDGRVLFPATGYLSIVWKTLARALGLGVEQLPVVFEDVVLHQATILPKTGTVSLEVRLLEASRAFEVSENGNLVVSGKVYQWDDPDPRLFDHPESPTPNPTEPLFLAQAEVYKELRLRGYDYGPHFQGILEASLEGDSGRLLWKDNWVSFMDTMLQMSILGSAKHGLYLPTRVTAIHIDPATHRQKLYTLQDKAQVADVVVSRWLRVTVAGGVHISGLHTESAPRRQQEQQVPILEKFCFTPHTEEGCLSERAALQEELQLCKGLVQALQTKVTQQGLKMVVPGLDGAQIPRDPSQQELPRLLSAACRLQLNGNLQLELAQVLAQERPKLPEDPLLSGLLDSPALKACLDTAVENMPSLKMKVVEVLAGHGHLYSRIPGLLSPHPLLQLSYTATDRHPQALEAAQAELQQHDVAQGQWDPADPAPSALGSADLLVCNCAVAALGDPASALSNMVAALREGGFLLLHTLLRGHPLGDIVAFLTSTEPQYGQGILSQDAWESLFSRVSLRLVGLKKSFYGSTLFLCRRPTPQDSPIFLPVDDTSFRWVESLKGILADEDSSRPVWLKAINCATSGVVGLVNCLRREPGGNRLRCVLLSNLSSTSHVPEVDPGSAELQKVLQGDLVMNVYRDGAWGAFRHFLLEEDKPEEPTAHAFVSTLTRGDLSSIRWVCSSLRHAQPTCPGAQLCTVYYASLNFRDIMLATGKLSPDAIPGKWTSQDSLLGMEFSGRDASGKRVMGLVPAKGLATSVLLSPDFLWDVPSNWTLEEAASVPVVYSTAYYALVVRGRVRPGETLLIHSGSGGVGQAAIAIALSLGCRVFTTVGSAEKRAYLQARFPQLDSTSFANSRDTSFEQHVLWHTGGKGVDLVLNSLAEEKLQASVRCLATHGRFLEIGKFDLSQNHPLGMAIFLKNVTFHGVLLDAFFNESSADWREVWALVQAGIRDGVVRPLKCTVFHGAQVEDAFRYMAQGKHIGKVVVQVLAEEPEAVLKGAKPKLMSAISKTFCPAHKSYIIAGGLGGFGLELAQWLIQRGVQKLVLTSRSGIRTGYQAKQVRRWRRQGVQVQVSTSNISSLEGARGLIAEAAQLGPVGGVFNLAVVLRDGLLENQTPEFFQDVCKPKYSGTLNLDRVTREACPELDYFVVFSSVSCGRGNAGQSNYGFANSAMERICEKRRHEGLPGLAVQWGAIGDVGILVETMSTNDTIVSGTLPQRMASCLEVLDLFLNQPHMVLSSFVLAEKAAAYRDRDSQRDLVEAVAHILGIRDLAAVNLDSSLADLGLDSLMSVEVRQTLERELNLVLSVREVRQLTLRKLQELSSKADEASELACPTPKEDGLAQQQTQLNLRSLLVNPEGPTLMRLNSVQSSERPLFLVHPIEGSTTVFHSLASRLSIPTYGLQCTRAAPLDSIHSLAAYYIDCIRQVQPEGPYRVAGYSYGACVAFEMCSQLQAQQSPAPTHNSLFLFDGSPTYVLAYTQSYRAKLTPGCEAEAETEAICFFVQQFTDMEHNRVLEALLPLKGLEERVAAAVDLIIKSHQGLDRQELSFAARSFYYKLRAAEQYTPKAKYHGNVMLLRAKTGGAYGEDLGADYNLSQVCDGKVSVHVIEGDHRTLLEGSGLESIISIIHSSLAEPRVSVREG
ADAM10 inh: human ADAM10 inhibitors, primary screen, biochemical, QFRET, HTS | Disintegrin and metalloproteinase domain-containing protein 10 (Homo sapiens), O14672 | recombinant ADAM10, EDANS/DABCYL FRET peptide cleavage, 3 h | inhibition, % at 7 µM | 370,000 compounds, 0.62% hits;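 active means inhibition above a per-campaign cutoff equal to the mean of compounds falling between control-based bounds plus 3 SD, cut at about 20% in these data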
sPLA2-III inh: human group III sPLA2 inhibitors, primary screen, biochemical, QFRET, BODIPY PC-A2 liposome substrate; inhibition, % at 12.2 µM; Group 3 secretory phospholipase A2 (Homo sapiens), Q9NZ20; 370,000 compounds, 0.56% hits; QFRET BODIPY PC-A2 liposome hydrolysis, fluorescence;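 active means inhibition above mean plus 3 SD of compounds lying within the high and low control bounds, cut at about 19% in these data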
ADAM17 inh: ADAM17 inhibitors, primary screen, biochemical, QFRET. Disintegrin and metalloproteinase domain-containing protein 17 (Homo sapiens), P78536. recombinant ADAM17, EDANS/DABCYL FRET peptide cleavage. inhibition, % at 6.95 µM. 370,000 compounds, 0.83% hits. AID 720648, 2013;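 active means inhibition above the mean of compounds lying between control limits plus 3 SD, set per campaign, cut at about 8.5% in these data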
GRIN3A LBD mod: binders of NR3A ligand-binding domain, primary screen, biophysical, differential scanning fluorimetry, uHTS; NR3A LBD differential scanning fluorimetry, Tm shift; 0% = protein alone, 100% = glycine-bound protein; Tm shift relative to glycine control, % at 25 µM; 340,000 compounds, 2.5% hits;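 active means melting temperature shift of at least 10% of the positive control shift, at one fixed dose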
FAS-TE inh conf: FAS thioesterase domain inhibitors, confirmation, biochemical, fluorescence intensity, single concentration | shares compounds with FAS TE block | recombinant FAS-TE, OMFH fluorogenic substrate | inhibition, % at 15 µM | 2,300 compounds, 45% hits | AID 624325, 2012;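 active means compounds inhibiting the enzyme by at least 50% at 15 µM in any one of the replicates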
Each line names hits and unclear results; the compound was inactive in the other large screens (follow-up assays come after a bar, where shown); ! = not active in a repeat. In the library only some 4.3% were active in any assay of this set; here they are far more common.

COC(=O)c1cccc(NC(=O)Nc2ccc(Cl)cc2Cl)c1	none
Cc1c(C)c2ccc(OCC(=O)N3CCN(c4ccccc4)CC3)cc2oc1=O	FAS TE block 56 (no result: ADAM10 inh, sPLA2-III inh, ADAM17 inh) | FAS-TE inh conf 64
COc1ccc(NC(=O)c2cccc(NC(=O)C(C)C)c2)c([N+](=O)[O-])c1	none
O=C(Nc1ccc(Cc2ccncc2)cc1)c1cccc([N+](=O)[O-])c1	FAS TE block 66 | FAS-TE inh conf 70
O=[N+]([O-])c1cccc(CNc2ccc3c(c2)CCC3)c1	none
Cc1ccc(S(=O)(=O)Oc2ccc(/C=C(/NC(=O)c3ccccc3)C(=O)Nc3ccccc3)cc2)cc1	FAS TE block 55.1 | FAS-TE inh conf inactive
C/C(=N\NC(=S)NC1CCCCC1)c1ccc(OC(F)F)cc1OC(F)F	FAS TE block 57 | FAS-TE inh conf inactive
N#CC(CCc1ccccc1[N+](=O)[O-])(CCc1ccccc1[N+](=O)[O-])C(N)=O	FAS TE block 51.9 | FAS-TE inh conf 46.6
Cc1ccccc1Cn1cc(COC(=O)NCCc2c[nH]c3ccccc23)nn1	none (no result: FAS TE block, GRIN3A LBD mod)
O=C(Nc1ccc(F)cc1)OCCN1C(=O)CCC12CCC(c1ccccc1)CC2 (configuration not stated)	none (no result: FAS TE block, GRIN3A LBD mod)
Cn1ncc(Br)c1C(=O)Nc1ccc(Br)cn1	none
COCCN(CCOC)C(=O)[C@@H](Cc1ccccc1)NC(=O)[C@H]1O[C@@H](n2ccc(N)nc2=O)[C@H](O)[C@@H]1O	none (no result: FAS TE block, GRIN3A LBD mod)
COc1ccccc1N1CCN(c2ccc3c(c2)S(=O)(=O)c2cccc(C(=O)NCc4ccc(F)cc4)c2C3=O)CC1	FAS TE block 51 (no result: GRIN3A LBD mod) | FAS-TE inh conf inactive
CCOC1=C2[C@@H](CN(S(=O)(=O)c3ccc(C)cc3)[C@H]2c2ccccc2)[C@H]2C(=O)N(Cc3ccccc3)C(=O)[C@H]2C1	FAS TE block 76 (no result: GRIN3A LBD mod) | FAS-TE inh conf inactive
N#CCSc1nc2c(sc(=S)n2Cc2ccco2)c(=O)n1-c1ccc(F)cc1	FAS TE block 58 | FAS-TE inh conf inactive
Cc1c(Cl)c(=O)oc2cc(OCC(=O)N3CCCC(C)C3)ccc12 (configuration not stated)	FAS TE block 64 | FAS-TE inh conf 63
CCC1CCCCN1S(=O)(=O)c1ccc(NC(=O)c2nc(S(C)(=O)=O)ncc2Cl)cc1 (configuration not stated)	FAS TE block 59.6 | FAS-TE inh conf 65.8
CCOC(=O)C1=C(C)Nc2sc(C(=O)c3ccc(C)cc3)c(N)c2C1c1ccc(C(=O)OC)cc1 (configuration not stated)	FAS TE block 67 | FAS-TE inh conf inactive
O=C(Nc1ccc(Cl)cc1Cl)OC1CCC12CCC(c1ccccc1)CC2 (configuration not stated)	none (no result: FAS TE block, GRIN3A LBD mod)
COc1ccc(NC(=O)/C(=C\c2ccc(OS(=O)(=O)c3ccc(C)cc3)cc2)NC(=O)c2ccccc2)cc1	FAS TE block 54.4 | FAS-TE inh conf inactive
CCOc1ccc(-c2ccc(NS(=O)(=O)c3cc([N+](=O)[O-])c(C)c([N+](=O)[O-])c3)cc2)nn1	FAS TE block 84 | FAS-TE inh conf 83
CN(C(=O)c1cccc(NC(=O)Cc2ccc(NC(=O)C3CCN(S(=O)(=O)c4cccc([N+](=O)[O-])c4)CC3)cc2)c1)C1CCCCC1	FAS TE block 52 | FAS-TE inh conf inactive
COc1cc(OC)c2ccc(=O)oc2c1C(CC(=O)N1CCN(c2ccccc2)CC1)c1ccc2c(c1)OCO2 (configuration not stated)	FAS TE block 51 | FAS-TE inh conf inactive
N[C@H]1CC[C@@H]2SC[C@@H](C(=O)O)N2C1=O	none (no result: FAS TE block, GRIN3A LBD mod)
Cc1ccc(N2C(=O)c3cccc4c(Oc5ccccc5[N+](=O)[O-])ccc(c34)C2=O)c(C)c1	FAS TE block 61 | FAS-TE inh conf inactive
O=C(NCCCCc1ccccc1)c1cc([N+](=O)[O-])cc([N+](=O)[O-])c1	FAS TE block 52 | FAS-TE inh conf 53
CC12CCC3c4ccc(OCCCO)c([N+](=O)[O-])c4CCC3C1CCC2=O (configuration not stated)	none (no result: FAS TE block, GRIN3A LBD mod)
COc1ccc(/C=C2\SC(=O)N(CCNC(=O)C3CCN(S(=O)(=O)c4cccs4)CC3)C2=O)cc1	FAS TE block 54 | FAS-TE inh conf inactive
Cc1cc(C)c([N+](=O)[O-])cc1NCC(=O)N1CCN(c2ccccc2)CC1	FAS TE block 78 | FAS-TE inh conf 66
O=C(C(=O)N1CCC(CNS(=O)(=O)c2ccccc2)CC1)c1cc2ccccc2o1	none (no result: FAS TE block, GRIN3A LBD mod)
CCOC(=O)[C@@]12CCCC3=C1N(CCC3)C(=O)[C@H]2CC(=O)N1CCSCC1	none (no result: FAS TE block, GRIN3A LBD mod)
COc1ccc(-c2csc(NC(=O)c3ccccc3NS(=O)(=O)c3ccc(F)c(F)c3)n2)cc1	FAS TE block 58, GRIN3A LBD mod 16 | FAS-TE inh conf inactive
CC(C)Oc1ccc(C2CC(=O)N(Nc3ccc([N+](=O)[O-])cc3[N+](=O)[O-])C2=O)cc1 (configuration not stated)	FAS TE block 90.3 | FAS-TE inh conf 92.0
O=C(O)c1ccc(Nc2ncnc3ccccc23)cc1	none
O=c1nc(SCc2c(F)cccc2Cl)nc(-c2ccc(Cl)cc2)[nH]1	FAS TE block 57 | FAS-TE inh conf inactive
COC(=O)C1=C(C)N(Cc2ccccc2C(F)(F)F)C(=NCC2CC2)NC1CCc1ccccc1 (configuration not stated)	none (no result: FAS TE block, GRIN3A LBD mod)
Nc1ccn([C@@H]2O[C@H](C(=O)N[C@H](Cc3ccccc3)C(=O)Nc3ccc4scnc4c3)[C@@H](O)[C@H]2O)c(=O)n1	none (no result: FAS TE block, GRIN3A LBD mod)
COc1ccc(C(C)(C)C)cc1NC(=O)c1cc(S(=O)(=O)N(C)C)ccc1N1CCCC1	FAS TE block 68 | FAS-TE inh conf inactive
O=C(Cn1nc2ccccc2n1)N/N=C/c1cc([N+](=O)[O-])ccc1O	FAS TE block 57 | FAS-TE inh conf 75
CCOC(=O)[C@]12CCCC=C1N(CCCOC)C(=O)[C@@H]2CC(=O)N1CCC(c2ccccc2)CC1	none (no result: FAS TE block, GRIN3A LBD mod)
O=C1C2C3C=CC(C3)C2C(=O)N1Nc1ccc([N+](=O)[O-])cc1[N+](=O)[O-] (configuration not stated)	none
